This is an account of results in PubChem BioAssay AID493033 (ICCB-Longwood Screening Facility, Harvard Medical School, 2011).

In all, about 100,000 compounds went through this assay and about 930 (0.93%) were called active. What follows is part of a selection rich in actives, with near analogues and random picks from the rest. Unmarked numbers belong to inactive results. Rule as the data show it: active = inhibition mostly above about 56% (no sharp cut-off); inactive = mostly below about 77%.

In this assay the target is Salicylate synthase (Mycobacterium tuberculosis (strain CDC 1551 / Oshkosh)) (UniProt P9WFX0). Nature of the assay: MbtI salicylate synthase inhibitors, primary screen, biochemical, fluorescence intensity (AID 493033). The note with it: purified MbtI enzyme, fluorescence intensity read-out, active compounds read high, concentration not given here.
Salicylate synthase (Mycobacterium tuberculosis (strain CDC 1551 / Oshkosh)), sequence (P9WFX0 whole entry, looked up): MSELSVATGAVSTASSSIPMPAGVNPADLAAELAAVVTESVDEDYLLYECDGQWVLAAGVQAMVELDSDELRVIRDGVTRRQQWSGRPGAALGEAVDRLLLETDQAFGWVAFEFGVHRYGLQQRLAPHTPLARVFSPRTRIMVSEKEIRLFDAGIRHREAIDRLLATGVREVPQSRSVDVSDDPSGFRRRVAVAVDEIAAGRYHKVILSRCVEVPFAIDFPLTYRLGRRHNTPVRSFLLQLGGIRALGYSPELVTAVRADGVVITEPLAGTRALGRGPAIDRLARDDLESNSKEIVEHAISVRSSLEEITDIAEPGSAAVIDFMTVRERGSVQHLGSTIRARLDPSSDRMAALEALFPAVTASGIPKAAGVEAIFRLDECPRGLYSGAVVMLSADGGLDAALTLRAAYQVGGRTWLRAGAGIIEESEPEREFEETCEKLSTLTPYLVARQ
As a reminder, the inhibition is the change of the read-out against control, counted positive when it falls. Consider `CCN1CCN(CCCNC(=S)Nc2ccc3nc(N4CCN(CC)CC4)cc(C)c3c2)CC1`, for which the inhibition was 35.8%. Regarding `Cc1ccccc1NC(=O)CSC(=O)c1ccccc1`, the inhibition was 75% (active). Take `CC(C)NC(=O)CSc1nc(-c2ccccc2)cn1N`: the inhibition is 11.2%. For `S=C(Cc1ccccc1)N1CCCCC1`, the inhibition is 29.6%.

Take `Cc1csc(NC(=O)C2CCC(CNS(=O)(=O)c3cccc4nsnc34)CC2)n1` (stereo not given): the inhibition is -0.3%.

With `c1ccc(C(N2CCOCC2)N2CCOCC2)cc1`, the inhibition was -2.5%. `CCCN(CC1CC1)Cn1c(=S)sc2ccccc21`: the inhibition is 65.8% (active). To `Cc1noc(C)c1C(=O)c1c(C)[nH]n(-c2ccccc2)c1=O` belongs 3.5%; to `CCOc1ccc2[nH]c(=S)sc2c1`, 81.3% (active). With `N#C/C(=N\Nc1ccccc1)C(=O)C1CC1`, the inhibition is 97% (active). Regarding `Cc1ccc(-c2nnc(SCc3c(C)cc(C)cc3C)o2)cc1`, the inhibition is -3.75%. With `CSc1ncnc2sc(-c3ccccc3)cc12`, the inhibition was -44.5%. Consider `O=C(CSc1nnc(-c2ccncc2)n1-c1ccccc1)Nc1ccccc1`, for which the inhibition was 0.45%. To `CC1(C)Oc2ccccc2C2CC(c3ccccc3)=NN21` (stereo not given) belongs 10.8%. To `CCOc1cc2c(cc1OCC)C(CC(=O)O)N(C(=O)Nc1ccc(OC)cc1)CC2` (stereo not given) belongs 26.9%; to `CCCCn1c2c(c(=O)n(C)c1=O)C(c1ccc(OC)cc1)C1=C(CCCC1=O)N2` (stereo not given), -21%.

With `C=CCn1c(SCC(=O)c2ccc(N(C)S(C)(=O)=O)cc2)nnc1C1CCCCC1`, the inhibition is 0.8%.

As to `N#Cc1ccc(NC(=O)CSc2ncn[nH]2)cc1`, the inhibition is 15.7%. Consider `CN(C)c1ccc(-c2ncnn2-c2ccccc2)cc1`, for which the inhibition is -9.6%. For `O=C1CSc2ccccc2N1Cc1ccc(Cl)cc1`, the inhibition was -5.75%.

For `COc1cccc(C(=O)Nc2ccccc2C#N)c1OC`, the inhibition was -17.5%. To `O=C(CCn1c(=O)oc2ccccc21)Sc1ccc(C(F)(F)F)cc1` belongs 70.7% (active); to `COc1cc(/C=C/C(=O)N2CCc3ccccc3C2)cc(OC)c1OC`, -28.7%; to `O=C(O)C1CCC(CNCc2cccc(Br)c2)CC1` (stereo not given), -9.65%.

On to `Cc1nc(Cc2nnc(SC/C(O)=C(\C#N)c3nc4ccccc4[nH]3)o2)cs1`, for which the inhibition is 25.6%. For `CNCC(=O)Nc1ccc(OC)cc1`, the inhibition is -7.3%. `Cc1ccc2[nH]c3c(c2c1)CCCC3O` (stereo not given): the inhibition is 53.3%.

For `COc1cc(OC)cc(C(=O)NC(C(=O)N2CCC2)C(C)C)c1` (stereo not given), the inhibition was -3.25%. To `COCCNc1oc(COc2ccc(Br)cc2)nc1C#N` belongs -15%; to `Oc1cc2c(cc1O)CN(C(=S)NCCc1ccc(Cl)cc1)CCC2`, 100% (active).

On to `Cc1occc1-c1nnc2n1N=C(c1ccc(-c3cc(Cl)ccc3Cl)o1)CS2`, for which the inhibition was 98% (active). With `CCc1nc(NCCO)c(C#N)c2c1CCCC2`, the inhibition was -125%. As to `Cc1ccc(Cl)cc1N1CCN(C(=O)/C=C/c2ccc(S(=O)(=O)NCc3ccco3)cc2)CC1`, the inhibition is 5.7%. Regarding `CC1=NOC(=O)C1C(c1cccc(Br)c1)c1c(C)[nH]n(-c2ccccc2)c1=O` (stereo not given), the inhibition was 98.3% (active). With `S=C(NCCc1ccc(Cl)cc1)Nc1ccccc1` the figure was -14.1%; with `O=C(CCCn1c(=O)oc2ccccc21)Nc1cccnc1`, -8.05%. Consider `CC1=C(C(=O)Nc2cccc(C(F)(F)F)c2)C(c2ccc3c(c2)OCO3)NC(=O)N1` (stereo not given), for which the inhibition was 5.1%. With `O=C(C1CCNCC1)N1CCCCC1`, the inhibition was 6.4%. Consider `O=C(CSc1nc(-c2ccccc2)nc2c1CCCC2)N/N=C/c1ccco1`, for which the inhibition is -6.4%. Turning to `O=C(OCC(=O)C12CC3CC(CC(C3)C1)C2)c1cccs1`, the inhibition is 13.6%.

As to `COc1cc(C#N)ccc1Oc1nc(CN2CCOCC2)nc2scc(-c3cccs3)c12`, the inhibition is 18.1%. As for `CCCCSC1=NC(C)(C)Nc2ccccc21`, the inhibition was -13.3%.

Consider `S=c1[nH]nc(NCCc2ccccc2)s1`, for which the inhibition was 86.7%. For the molecule `CCN(CC)c1ccc2oc(=O)c(C)nc2c1`, the inhibition was 94.8% (active). To `CCOc1ccc(OCCBr)cc1` belongs -5.55%; to `Cc1[nH]c(=O)[nH]c(=O)c1NC(=O)CSc1nc2c(C)cccc2cc1C#N`, -1.15%. As for `N#C/C(=C\c1cc2ccccc2nc1N1CCOCC1)C(=O)Nc1ccc2c(c1)OCCO2`, the inhibition was 12%.

Take `O=C1CSC2=NC3=C(CCCC3=C3SCCCS3)C(c3ccccc3)N12` (stereo not given): the inhibition was -4.55%. For `Cc1ccc(NC(N)=O)cc1`, the inhibition was -7.15%.

`OC1CCN(C(=S)Nc2ccccc2)CC1`: the inhibition is -8.65%. Regarding `O=C(CSc1ccc2ccccc2c1)N1CCN(C(=O)c2ccco2)CC1`, the inhibition was -5.25%. For `O=C(NC1=NCCS1)c1ccccn1`, the inhibition is -4.65%.

For `CCc1ccc(N(C(C)=O)c2nc(CSc3nnc4n3CCCCC4)cs2)cc1`, the inhibition is -11.7%. Consider `Cc1onc(-c2ccccc2)c1C(=O)NNc1ccc(C(C)(C)C)cc1`, for which the inhibition is 3.55%. Turning to `Cn1c(SCc2nc(-c3cccs3)no2)nnc1-c1ccncc1`, the inhibition is -11.6%. In the case of `CC(O)CNc1nc2ccccc2n1CC(O)COCc1ccco1` (stereo not given), the inhibition was -2.1%. With `O=C(O)CN1C(=O)/C(=C2/OC(=O)c3ccccc32)SC1=S`, the inhibition was 13.1%.

As for `N#CCCn1cnc2ccccc21`, the inhibition was -6.55%. Consider `CCN(Cc1nc(-c2ccc(OC)c(OC)c2)no1)C(=O)CCC1CCCCC1`, for which the inhibition was -0.6%.

`COC(=O)c1cccc(OCC(O)CNC2CCN(Cc3ccccc3)CC2)c1` (stereo not given): the inhibition was 12.9%.

As to `COc1ccccc1C(=O)Nc1ccccc1N1CCN(C)CC1`, the inhibition is -4.85%. On to `COc1ccc(OC)c(NC(=O)CC(Cc2ccccc2OC)C(=O)O)c1` (stereo not given), for which the inhibition is 2.1%.

Turning to `CCOC(=O)c1c(N)sc2c1CCCS2`, the inhibition was 70.4% (active). As for `COCCn1cnc2ccccc21`, the inhibition was -7.65%.

As for `COCCCn1cc(C(=O)c2cc(F)ccc2O)cc(C#N)c1=O`, the inhibition is 0.95%. With `COc1ccc(Cc2n[nH]c(=S)n2NC(=O)Nc2ccc(C)cc2)cc1` the figure was 92.9% (active); with `Cc1ccc(Sc2c(C)[nH]n(-c3ccccc3)c2=O)cc1`, -4.4%; with `O=C(CSc1ccc(Br)cc1)c1ccco1`, 55.8% (active). With `COc1ccccc1-c1nnc(Cc2ccc(F)cc2Cl)o1`, the inhibition is -4.2%.

As to `S=c1[nH]nc(Nc2ccccc2)s1`, the inhibition is 99.7% (active). With `CCc1nc2cccnc2n1-c1ccc(CC(=O)NCCN2CCOCC2)cc1` the figure was 2.4%; with `O=c1cc(-c2ccccc2)sc2ccc(Cl)cc12`, -0.1%; with `CC(C)Cn1c(SCc2nnc(-c3ccccc3)o2)nnc1-c1ccccc1F`, -1.55%.

Regarding `CCCc1cc2c(cc1N)OCO2`, the inhibition is 13.3%. As to `O=c1[nH][nH]c(=O)c2cc(N3CCCC3)ccc12`, the inhibition is -10.9%. On to `S=C(c1ccc(-c2ccccc2)o1)N1CCCCC1`, for which the inhibition was 102% (active). For the molecule `Cn1ncc2c(NCc3cccnc3)ncnc21`, the inhibition was 0.9%. For the molecule `CN=Cc1cc(-c2ccccc2)sc1S`, the inhibition was 95.8% (active). As for `CCc1c(C)sc2nc(CC(=O)N3CCOCC3)[nH]c(=O)c12`, the inhibition was -33.3%. For `O=C(O)Cc1cn(-c2ccccc2)nc1-c1cccs1`, the inhibition is -32.5%.

Consider `NC(=O)c1nnc(Cc2ccc(Cl)cc2)o1`, for which the inhibition is -6.1%. For the molecule `Cc1nn2c(=O)/c(=C/c3ccccc3)sc2nc1=O`, the inhibition was -1.65%. As for `COc1ccc(-c2nn(-c3ccccc3)cc2/C=C\C(=O)N(C)C)cc1`, the inhibition is -4.25%.

For `CCn1c(=O)cc(SCC(=O)NC2CCCCC2)c2ccccc21`, the inhibition was -8.85%. On to `COc1cccc(N2C(=O)C=CC2=O)c1`, for which the inhibition is 98.8% (active).

On to `CSC(=S)Nc1ccc(C)cc1`, for which the inhibition was -4.35%. In the case of `O=C(CNCCCN1CCOCC1)Nc1cccc(C(F)(F)F)c1`, the inhibition was 14.8%. Turning to `Cc1noc(C)c1COc1ccc(C(=O)OCCN2C(=O)c3ccccc3C2=O)cc1`, the inhibition is -17.5%. `COc1ccc(OC)c(NC(=O)CCN2CCC(C)CC2)c1`: the inhibition was -19.2%.

Regarding `c1ccc(OCc2nc(-c3ccccn3)n[nH]2)cc1`, the inhibition is 4.2%.

On to `COc1ccc(-c2nc(CS(=O)(=O)c3ccc(F)cc3)no2)cc1OC`, for which the inhibition is -17%. On to `N#Cc1c(-c2c(O)[nH]c3ccccc23)c2c(-c3ccncc3)[nH]nc2oc1=N`, for which the inhibition is -1.15%. Take `O=C(CS(=O)(=O)c1ccccc1)Nc1ccccc1O`: the inhibition is -1.55%.

For `CC(C)CN1C(=O)C=CC1=O`, the inhibition was 80.8% (active). Regarding `COc1ccc(NC(=S)N2CCCCC2)cc1`, the inhibition was -6.7%. Take `CC(C)(C)CNC(=S)NN`: the inhibition is -14.9%. To `O=C1NC(=S)N(c2ccc(Br)cc2)C(=O)/C1=C/c1ccsc1` belongs 55.9% (active); to `CCOC(=O)c1oc2ccccc2c1CN1c2cccc3cccc(c23)S1(=O)=O`, -5.65%. Take `COc1ccc(OC)c(NC(=O)CS)c1`: the inhibition is 97.5% (active). For the molecule `COc1ccc(CC(=O)Nc2ccccc2)cc1`, the inhibition is -14.4%. For the molecule `CC(=O)NC(c1ccccc1)c1ccc2cccnc2c1O` (stereo not given), the inhibition is -4.35%. With `Cc1ccc(OCc2n[nH]c(=S)n2C2CCCCC2)c2c1CCC2` the figure was 70.4% (active).

With `Cc1cc(C)n(C(=O)C2CC=CCC2C(=O)O)n1` (stereo not given), the inhibition was -7.4%. As to `O=C(NCCCN1CCCC1)C1CCN(c2nc3ccccc3n3cccc23)CC1`, the inhibition was -7.35%. With `COC(=O)c1cccc(NC(=O)CCCN2C(=O)c3ccccc3C2=O)c1` the figure was -11.5%; with `O=C(CSc1nccn1-c1ccc(F)cc1)Nc1ccccc1`, 9.1%. Turning to `Cc1cccc(NC(=O)CCn2c(=O)oc3ccccc32)c1`, the inhibition was 3%. Consider `O=C1CCN(C(=S)NCCc2ccccc2)CC1`, for which the inhibition is 14.8%. Take `COc1ccc(C2Nn3c(C)nnc3SC2C(=O)N2CCCC2)cc1` (stereo not given): the inhibition is -6.35%.

On to `CCOC(=O)C1=C(C)NC(C)=C(C(=O)OCC)C1C(=O)OCc1cc(=O)n2cc(C)ccc2n1`, for which the inhibition was -9.2%.
